This is an account of results in the supplement of paper PMC6555819.

Assay in all cases: PBM binding z-score (relative to random genomic background probes); higher = stronger binding; sequences stand for … in GC…GCGATTGACAGCGTAGAATGAAGG
For test [1], the system named is FXR:RXRa (NR concentration 270 nM, RXRa partner concentration 90 nM). Put shortly:
(§1)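 On custom Agilent 4×180K arrays, double-stranded probes with 34-nt variable regions carried direct-repeat seeds, single-nucleotide variants, half-site ablations or random human genomic background. Ligand-free nuclear receptor dimers were applied for 1 h, and binding was read with antibodies against each partner (one per run). Binding z-scores come from regression-normalized fluorescence, with the random background probes as reference.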

Test [2] deals with LXRa:RXRa (NR concentration 270 nM, RXRa partner concentration 90 nM). A digest of the protocol:
as §1

Test [3] relates to LXRa homodimer (NR concentration 270 nM). Put shortly:
as §1

The subject of test [4] is LXRb:RXRa (NR concentration 270 nM, RXRa partner concentration 90 nM). Put shortly: as §1
Test [5] has as its system LXRb homodimer (NR concentration 270 nM). A digest of the protocol:
as §1

The subject of test [6] is PPARa:RXRa (NR concentration 270 nM, RXRa partner concentration 90 nM). Put shortly:
as §1

The test system of test [7] is PPARg:RXRa (NR concentration 180 nM, RXRa partner concentration 90 nM). A digest of the protocol: as §1
Test [8] relates to PPARg:RXRa 270nM:90nM, anti-RXR (NR concentration 270 nM, RXRa partner concentration 90 nM). Put shortly: as §1
In test [9] the test system is PPARg:RXRa 30nM:10nM, anti-RXR (NR concentration 30 nM, RXRa partner concentration 10 nM). Put shortly: as §1
Test [10] deals with PPARg:RXRa 90nM:30nM, anti-RXR (NR concentration 90 nM, RXRa partner concentration 30 nM). A digest of the protocol: as §1
Test [11] relates to PPARg:RXRa DBDmut IVT, anti-RXR (DBD mutation: RXRa K156A/R161A, NR concentration 270 nM, RXRa partner concentration 90 nM). Put shortly:
as §1

In test [12] the test system is PPARg:RXRa IVT, anti-PPARg (NR concentration 270 nM, RXRa partner concentration 90 nM). A digest of the protocol:
as §1

The subject of test [13] is PPARg DBDmut:RXRa IVT, anti-PPARg (DBD mutation: PPARg1 K132A/R137A, NR concentration 270 nM, RXRa partner concentration 90 nM). Put shortly: as §1
Test [14] relates to PPARg DBDmut IVT, anti-PPARg (DBD mutation: PPARg1 K132A/R137A, NR concentration 270 nM). Put shortly:
as §1

Test [15] relates to PPARg homodimer (NR concentration 180 nM). Put shortly: as §1
Test [16] deals with PXR:RXRa (NR concentration 270 nM, RXRa partner concentration 90 nM). A digest of the protocol:
as §1

Test [17] concerns PXR homodimer (NR concentration 270 nM). Put shortly:
as §1

The test system of test [18] is RARa:RXR (NR concentration 270 nM, RXRa partner concentration 90 nM). Put shortly:
as §1

Test [19] concerns RARa homodimer (NR concentration 270 nM). A digest of the protocol: as §1
Test [20] relates to RARb:RXRa (NR concentration 270 nM, RXRa partner concentration 90 nM). Put shortly:
as §1

Consider ACTAGCAGGCCAAGGGTCACACAAGATTAGTCCG, for which the PBM binding z-score in [1] was 3.44; in test [2] it was 3.18; in test [3], 0.449; in test [4], 3.38; in test [5], -0.147; in test [6], 4.88. Further, the PBM binding z-score in test [7] was determined as 8.73; in test [8], 6.99; in test [9] it was 6.3; in test [10], 7.72; in [11], 1.49; in [12], 4.04. Moreover, the PBM binding z-score is -0.112 in [13]; -0.266 in test [14]; 1.49 in test [15]; 3.56 in test [16]; 0.101 in test [17]; 4.6 in [18]. Further, the PBM binding z-score turned out to be 0.267 in [19] and 3.76 in [20].

For the sequence ATATGTAGGTTATCGGGTCATTCACTTTGCGCAT, the PBM binding z-score in [1] worked out at 3.3; in [2], 3.17; in test [3], 2.13; in test [4], 3.23; in test [5] it was 1.51; in test [6], 5.02. The PBM binding z-score came to 7.09 in [7]; 6.26 in test [8]; 3.66 in test [9]; 5.87 in [10]; 7.73 in test [11]; 7.65 in [12]. The PBM binding z-score was determined as 4.35 in [13]; 2.87 in test [14]; 2.48 in test [15]; 3.44 in test [16]; 1.07 in [17]; 4.15 in [18]. The PBM binding z-score was found to be 2.17 in test [19] and 2.64 in [20].

Consider CCGCGTAGGTTATGGGGCATTCAGGCAACGGTGA, for which the PBM binding z-score in test [1] was 0.332; in test [2], 0.33; in test [3], -0.277; in [4], 0.756; in [5], -0.566; in [6], 1.43. The PBM binding z-score in [7] is 0.613; in [8], 1.17; in [9], -0.391; in [10], 0.458; in test [11], 0.695; in test [12], 0.593. The PBM binding z-score is -1.12 in [13]; -0.878 in test [14]; 0.303 in test [15]; -0.0775 in [16]; -0.606 in [17]; 0.609 in test [18]. In addition, the results for the PBM binding z-score in test [19] and in test [20] were 0.000588 and 0.985, respectively.

Regarding GCTGCTAGGTCAACTGATGGTCAGATAAAGCTCG, the PBM binding z-score came out at 4.47 in test [1]; 3.11 in test [2]; 0.48 in test [3]; 2.43 in test [4]; 0.348 in test [5]; 3.87 in test [6]. Further, the PBM binding z-score is 3.29 in [7]; 3.18 in [8]; 0.958 in [9]; 2.4 in [10]; 4.95 in test [11]; 4.14 in test [12]. Further, the PBM binding z-score in test [13] is -0.121; in test [14] it was 0.186; in [15], 2.79; in test [16] it was 1.8; in test [17], -0.238; in [18], 3.42. For the same sequence, the figures for the PBM binding z-score in [19] and in [20] were -0.022 and 4.22, respectively.

On to AGAATGAGGGTATACGTAGATCAGGGAAGAAAGT, for which the PBM binding z-score in test [1] was 0.101; in [2], 0.0157; in test [3], -0.0552; in test [4], -0.0551; in [5] it was -0.229; in [6], 0.333. For the same sequence, the PBM binding z-score in [7] was 0.755; in test [8], 0.72; in [9], 0.337; in test [10] it was 0.51; in test [11] it was 2.6; in test [12], 0.629. Further, the PBM binding z-score was 0.622 in test [13]; 0.525 in test [14]; 0.231 in test [15]; 0.14 in test [16]; 0.655 in test [17]; 0.0305 in test [18]. The PBM binding z-score was -0.0376 in test [19] and 0.267 in [20].

In the case of ATCTCTAGGTAACACTCAGTTCAGTGAAGAACGC, the PBM binding z-score was found to be 0.92 in [1]; 1.1 in [2]; 0.849 in test [3]; 0.889 in [4]; 1.26 in test [5]; 1.07 in [6]. Moreover, the PBM binding z-score in test [7] stood at 0.692; in test [8], 0.736; in test [9], 0.527; in test [10] it was 0.515; in [11], 3.97; in test [12], 2.95. In addition, the PBM binding z-score in test [13] is 1.8; in test [14], 2.07; in test [15], 1.13; in [16], 1.94; in test [17], 2.42; in [18] it was 1.13. Moreover, the PBM binding z-score was found to be 1.39 in test [19] and 1.06 in [20].

CCTCGGAGGACAAGAGGAGGTCAGAGCTGCCAGA: the PBM binding z-score in test [1] is 0.831; in [2] it was 1.16; in test [3], 0.18; in [4], 0.759; in [5], -0.815; in [6], 1.62. The PBM binding z-score in test [7] is 0.27; in [8], -0.135; in test [9], -0.865; in [10], -0.28; in test [11] it was -0.0535; in [12] it was 0.408. Besides, the PBM binding z-score is -0.899 in test [13]; -1.36 in test [14]; 0.986 in test [15]; 1.71 in test [16]; -0.0509 in test [17]; 1.94 in test [18]. Also, the PBM binding z-score is 0.29 in test [19] and 2.54 in test [20].
